The text below walks through data of PubChem BioAssay.

For experiment [1], the system named is PRMT1 (protein arginine N-methyltransferase 1). As to the kind of experiment: small molecules binding arginine methyltransferase PRMT1 – biochemical, small-molecule microarray, 635 nm fluorescence, primary screen (AID 1088).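 Also: binding of Prmt1 protein to compounds spotted on small-molecule microarray slides.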 Particulars: higher = more signal.
Experiment [2] is described as follows: growth effects on S. cerevisiae YJM789 – YJM789 clinical isolate, OD600, 24 h, basal, primary screen (AID 1089).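 Also: growth of clinical yeast isolate S. cerevisiae YJM 789 seeded 1000 cells per well; test concentration not given here.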 Conditions: higher = more signal, called active from +8 up or from −8 down.
Experiment [3] can be described thus: S. pombe growth modifiers, basal conditions – strain 972, OD600, 24 h, no modulator, primary screen (AID 1090).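 Also: basal condition with compound alone and no growth modifier present; test concentration not given here.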 Conditions: S. pombe 972 growth, higher = more signal, called active from +8 up or from −8 down.
Experiment [4] in a line: budding yeast growth modifiers under rapamycin – strain BY4716, OD600, 96 h, primary screen (AID 1091). Also: test concentration not given here. Conditions: S. cerevisiae BY4716 + rapamycin, higher = more signal, called active from +8 up or from −8 down.
Experiment [5] concerns the target Torsin-1A-interacting protein 2 (Homo sapiens) (UniProt Q8NFQ8). As to the kind of experiment: small molecules binding lysate-expressed LULL1 – cell lysate, human LULL1 lysate, 635/667 nm fluorescence, primary screen (AID 1092).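 Also: probe is lysate of COS7 cells overexpressing human LULL1; score merges per-feature 667 nm fluorescence with signal-to-noise.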 Conditions: small-molecule microarray, hLULL1 lysate binding, 635 nm fluorescence; higher = more signal.
Experiment [6] can be described thus: optical density change of DRC41 E. coli – strain DRC41, OD650, 24 h, E. coli filamentation project, primary screen (AID 1093).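 Also: MC1000 strain lacking acrAB efflux and sulA so SOS filamentation is blocked; test concentration not given here.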 Conditions: E. coli DRC41 growth, higher = more signal, called active from +8 up or from −8 down.
The nature of experiment [7]: probe aLefty2 binding to arrayed compounds – biochemical, biotinylated probe, 635/667 nm fluorescence, primary screen (AID 1094).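 Also: score merges spot fluorescence near 667 nm with spot signal-to-noise ratio.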 Conditions: small-molecule microarray, higher = more signal.
The subject of experiment [8] is Noggin (protein binding on small-molecule microarray). Kind of experiment: small molecules binding Noggin protein – biochemical, 635/667 nm fluorescence, primary screen (AID 1095).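 Also: score merges 667 nm feature fluorescence with signal to noise over triplicate slides.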 Particulars: 635 nm fluorescence, higher = more signal.
For experiment [9], the target named is Neurogenic locus notch homolog protein 3 (Homo sapiens) (UniProt Q9UM47). As to the kind of experiment: small molecules binding NOTCH3 protein – biochemical, 635/667 nm fluorescence, primary screen (AID 1096). Particulars: small-molecule microarray, 635 nm fluorescence, higher = more signal.
Chain of Neurogenic locus notch homolog protein 3 (Homo sapiens) (Q9UM47 whole entry, looked up): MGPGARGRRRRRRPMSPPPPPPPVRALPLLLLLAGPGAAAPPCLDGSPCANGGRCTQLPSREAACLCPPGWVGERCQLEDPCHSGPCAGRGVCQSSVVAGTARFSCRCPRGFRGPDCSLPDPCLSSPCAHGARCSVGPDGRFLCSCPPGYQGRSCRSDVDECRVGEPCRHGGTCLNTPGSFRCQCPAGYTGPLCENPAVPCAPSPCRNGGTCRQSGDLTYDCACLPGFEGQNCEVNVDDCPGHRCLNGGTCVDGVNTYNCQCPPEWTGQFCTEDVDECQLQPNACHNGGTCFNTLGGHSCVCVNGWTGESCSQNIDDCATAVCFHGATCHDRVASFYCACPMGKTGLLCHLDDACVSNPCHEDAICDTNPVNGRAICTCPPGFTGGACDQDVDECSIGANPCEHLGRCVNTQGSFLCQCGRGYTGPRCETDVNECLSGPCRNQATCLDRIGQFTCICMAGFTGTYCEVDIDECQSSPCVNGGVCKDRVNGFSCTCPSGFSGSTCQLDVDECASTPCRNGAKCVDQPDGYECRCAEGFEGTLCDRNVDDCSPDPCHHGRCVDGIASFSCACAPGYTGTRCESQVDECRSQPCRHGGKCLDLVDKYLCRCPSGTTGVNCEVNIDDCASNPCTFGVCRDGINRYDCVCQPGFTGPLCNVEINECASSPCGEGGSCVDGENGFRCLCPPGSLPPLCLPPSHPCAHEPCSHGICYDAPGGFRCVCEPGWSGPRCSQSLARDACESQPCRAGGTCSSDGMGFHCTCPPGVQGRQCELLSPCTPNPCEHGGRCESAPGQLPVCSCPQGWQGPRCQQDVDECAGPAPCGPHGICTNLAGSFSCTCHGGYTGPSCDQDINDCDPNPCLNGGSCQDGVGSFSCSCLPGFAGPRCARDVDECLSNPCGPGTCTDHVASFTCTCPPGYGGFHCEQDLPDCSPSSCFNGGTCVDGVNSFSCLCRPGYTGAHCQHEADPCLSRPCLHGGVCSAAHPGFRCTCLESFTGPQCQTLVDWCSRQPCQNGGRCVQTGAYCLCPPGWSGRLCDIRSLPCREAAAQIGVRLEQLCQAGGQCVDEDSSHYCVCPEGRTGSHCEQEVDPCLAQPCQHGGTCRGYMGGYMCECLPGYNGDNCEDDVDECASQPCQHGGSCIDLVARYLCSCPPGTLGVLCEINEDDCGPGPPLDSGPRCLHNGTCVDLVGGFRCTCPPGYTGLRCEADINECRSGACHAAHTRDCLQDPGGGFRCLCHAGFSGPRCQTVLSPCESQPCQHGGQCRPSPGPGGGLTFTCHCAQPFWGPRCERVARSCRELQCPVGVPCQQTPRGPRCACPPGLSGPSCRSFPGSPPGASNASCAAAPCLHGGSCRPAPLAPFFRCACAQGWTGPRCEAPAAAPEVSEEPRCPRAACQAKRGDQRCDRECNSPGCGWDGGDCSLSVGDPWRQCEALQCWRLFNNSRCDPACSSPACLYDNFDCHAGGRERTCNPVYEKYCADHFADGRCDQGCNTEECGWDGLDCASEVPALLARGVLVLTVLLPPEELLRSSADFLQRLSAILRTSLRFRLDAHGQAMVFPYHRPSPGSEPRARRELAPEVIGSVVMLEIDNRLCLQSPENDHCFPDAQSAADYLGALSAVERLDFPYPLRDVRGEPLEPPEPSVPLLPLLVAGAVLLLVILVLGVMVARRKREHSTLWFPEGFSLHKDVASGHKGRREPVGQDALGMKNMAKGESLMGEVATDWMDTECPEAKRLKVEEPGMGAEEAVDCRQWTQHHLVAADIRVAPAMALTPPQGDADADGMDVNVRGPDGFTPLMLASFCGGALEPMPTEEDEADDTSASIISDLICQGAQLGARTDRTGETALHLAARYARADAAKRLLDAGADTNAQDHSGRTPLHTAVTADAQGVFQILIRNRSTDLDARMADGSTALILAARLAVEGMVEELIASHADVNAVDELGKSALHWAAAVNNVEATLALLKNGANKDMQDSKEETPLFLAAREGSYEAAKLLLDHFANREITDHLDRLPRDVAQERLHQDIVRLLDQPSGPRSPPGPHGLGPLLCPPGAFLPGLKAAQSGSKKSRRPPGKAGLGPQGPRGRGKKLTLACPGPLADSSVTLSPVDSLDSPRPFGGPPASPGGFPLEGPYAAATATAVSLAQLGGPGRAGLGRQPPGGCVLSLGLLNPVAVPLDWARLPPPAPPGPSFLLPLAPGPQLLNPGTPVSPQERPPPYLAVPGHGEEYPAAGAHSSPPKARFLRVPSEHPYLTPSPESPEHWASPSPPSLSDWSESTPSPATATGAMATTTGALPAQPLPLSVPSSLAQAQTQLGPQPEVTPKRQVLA
Experiment [10] can be described thus: probe aEGFR binding to arrayed compounds – biochemical, biotinylated probe, 635/667 nm fluorescence, primary screen (AID 1097).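 Also: probe is a biotinylated anti-EGFR antibody binding compounds printed on slides; score combines fluorescence near 667 nm and signal to noise of each spot.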 Particulars: small-molecule microarray, higher = more signal.
For experiment [11], the system named is Plasmodium falciparum Sir2 (PF13_0152, Sir2A). As to the kind of experiment: Plasmodium falciparum Sir2A binding compounds – biochemical, small-molecule microarray, 635 nm fluorescence, primary screen (AID 1098).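 Also: score merges spot fluorescence intensity with its signal-to-noise ratio.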 Particulars: fluorescence 635 nm, higher = more signal.
The nature of experiment [12]: probe aDKK1 binding to arrayed compounds – biochemical, biotinylated probe, 635/667 nm fluorescence, primary screen (AID 1099).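 Also: score merges 667nm spot fluorescence with signal to noise across triplicate slides; reference of the scale not given here.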 Particulars: small-molecule microarray, higher = more signal.
Experiment [13] in a line: probe aCHRDL2 binding to arrayed compounds – biochemical, biotinylated probe, 635/667 nm fluorescence, primary screen (AID 1100). Conditions: small-molecule microarray, higher = more signal.
The nature of experiment [14]: change in splice reporter luminescence, either direction, cell-based, HEK293, spliceosome inhibition project, primary screen (AID 1101).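 Also: HEK293 cells carrying a splicing-competent luciferase reporter gene; test concentration not given here.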 Conditions: HEK293 splicing luciferase reporter, 24 h, higher = more signal, called active from +8 up or from −8 down. A general note: Reporter assays use an easily measured gene product as a stand-in for the process of interest.
Experiment [15] concerns the target Fibroblast growth factor 10 (Homo sapiens) (UniProt O15520). As to the kind of experiment: compounds binding fibroblast growth factor 10 – biochemical, small-molecule microarray, 635 nm fluorescence, primary screen (AID 1102). Particulars: FGF10 binding, fluorescence 635 nm, higher = more signal.
In experiment [16] the test system is glycogen synthase kinase-3 (GSK3A per assay name; protocol says GSK3B). As to the kind of experiment: compounds binding glycogen synthase kinase-3 – biochemical, small-molecule microarray, 635 nm fluorescence, GSK3A, primary screen (AID 1103). Also: the record names both GSK3A and GSK3B. Particulars: fluorescence 635 nm, higher = more signal.
In experiment [17] the target is Epidermal growth factor receptor (Homo sapiens) (UniProt P00533). As to the kind of experiment: compounds binding epidermal growth factor receptor – biochemical, small-molecule microarray, 635 nm fluorescence, primary screen (AID 1104).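 Also: score merges 667 nm emission intensity with spot signal to noise over triplicate slides.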 Particulars: EGFR binding, higher = more signal.
Chain of Epidermal growth factor receptor (Homo sapiens) (P00533 whole entry, looked up): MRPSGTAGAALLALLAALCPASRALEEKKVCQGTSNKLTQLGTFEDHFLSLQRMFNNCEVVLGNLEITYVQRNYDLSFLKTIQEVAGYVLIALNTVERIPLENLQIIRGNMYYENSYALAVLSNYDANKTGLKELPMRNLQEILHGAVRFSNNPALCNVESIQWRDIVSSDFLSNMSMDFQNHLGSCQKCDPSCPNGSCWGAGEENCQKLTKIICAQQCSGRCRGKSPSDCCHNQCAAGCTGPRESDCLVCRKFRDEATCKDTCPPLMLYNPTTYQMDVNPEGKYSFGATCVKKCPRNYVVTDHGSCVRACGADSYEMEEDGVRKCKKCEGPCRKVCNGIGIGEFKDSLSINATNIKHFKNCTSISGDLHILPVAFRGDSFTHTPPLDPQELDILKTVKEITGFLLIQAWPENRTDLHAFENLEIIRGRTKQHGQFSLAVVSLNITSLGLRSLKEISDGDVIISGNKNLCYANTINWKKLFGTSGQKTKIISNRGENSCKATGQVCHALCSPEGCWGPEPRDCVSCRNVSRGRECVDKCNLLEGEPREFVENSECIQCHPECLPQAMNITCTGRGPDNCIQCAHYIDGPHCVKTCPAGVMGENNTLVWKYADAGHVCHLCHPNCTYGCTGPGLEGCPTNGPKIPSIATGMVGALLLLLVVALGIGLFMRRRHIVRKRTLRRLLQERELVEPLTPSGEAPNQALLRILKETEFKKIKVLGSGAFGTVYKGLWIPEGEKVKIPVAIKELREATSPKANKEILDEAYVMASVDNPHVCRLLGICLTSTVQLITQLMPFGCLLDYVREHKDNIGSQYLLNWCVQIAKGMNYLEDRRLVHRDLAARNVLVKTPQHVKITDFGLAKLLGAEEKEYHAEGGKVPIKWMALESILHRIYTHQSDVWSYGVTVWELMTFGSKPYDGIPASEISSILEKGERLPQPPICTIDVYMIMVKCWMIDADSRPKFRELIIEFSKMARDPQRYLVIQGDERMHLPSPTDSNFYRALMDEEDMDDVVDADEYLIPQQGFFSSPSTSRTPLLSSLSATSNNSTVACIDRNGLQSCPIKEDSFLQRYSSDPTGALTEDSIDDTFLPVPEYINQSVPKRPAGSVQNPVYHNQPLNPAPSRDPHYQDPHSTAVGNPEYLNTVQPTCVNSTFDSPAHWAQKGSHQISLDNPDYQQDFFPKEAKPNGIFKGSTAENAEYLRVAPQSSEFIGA
In experiment [18] the target is Follistatin-related protein 3 (Homo sapiens) (UniProt O95633). Kind of experiment: compounds binding follistatin-related protein 3 – biochemical, small-molecule microarray, 635 nm fluorescence, primary screen (AID 1105).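 Also: score merges emission near 667 nm and signal to noise per printed spot across three slides.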 Conditions: FSTL3 binding, higher = more signal.
Chain of Follistatin-related protein 3 (Homo sapiens) (O95633 whole entry, looked up): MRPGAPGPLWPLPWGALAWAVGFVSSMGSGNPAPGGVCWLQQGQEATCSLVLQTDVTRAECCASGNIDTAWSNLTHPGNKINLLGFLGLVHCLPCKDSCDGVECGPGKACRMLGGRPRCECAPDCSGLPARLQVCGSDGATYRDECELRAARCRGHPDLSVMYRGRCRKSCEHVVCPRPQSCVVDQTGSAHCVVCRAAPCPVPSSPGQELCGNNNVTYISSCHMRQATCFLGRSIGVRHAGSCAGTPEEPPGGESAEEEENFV
In experiment [19] the target is Dickkopf-related protein 1 (Homo sapiens) (UniProt O94907). As to the kind of experiment: small molecules binding DKK1 protein – biochemical, small-molecule microarray, 635 nm fluorescence scan, primary screen (AID 1106).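 Also: score merges emission near 667 nm with signal to noise over three replicate slides.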 Conditions: higher = more signal.
Chain of Dickkopf-related protein 1 (Homo sapiens) (O94907 whole entry, looked up): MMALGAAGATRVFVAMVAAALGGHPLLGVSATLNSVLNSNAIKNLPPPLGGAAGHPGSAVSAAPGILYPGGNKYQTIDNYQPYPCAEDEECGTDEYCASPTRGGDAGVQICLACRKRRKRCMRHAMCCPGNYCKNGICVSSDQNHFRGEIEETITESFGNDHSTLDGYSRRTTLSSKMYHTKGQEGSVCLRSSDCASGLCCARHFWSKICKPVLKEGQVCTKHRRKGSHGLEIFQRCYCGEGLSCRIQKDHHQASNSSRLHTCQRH
Experiment [20] concerns Inhibin beta A chain (activin A). As to the kind of experiment: small molecules binding activin A – biochemical, small-molecule microarray, 635 nm fluorescence scan, primary screen (AID 1107).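 Also: mouse activin A protein probed at 4.33 µg/mL on printed slides; score merges bound-protein fluorescence near 667 nm with spot signal-to-noise.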 Particulars: INHBA, higher = more signal.

The structures appear in SMILES notation. Calls of active or inactive are those of the source.

Chain of Fibroblast growth factor 10 (Homo sapiens) (O15520 whole entry, looked up): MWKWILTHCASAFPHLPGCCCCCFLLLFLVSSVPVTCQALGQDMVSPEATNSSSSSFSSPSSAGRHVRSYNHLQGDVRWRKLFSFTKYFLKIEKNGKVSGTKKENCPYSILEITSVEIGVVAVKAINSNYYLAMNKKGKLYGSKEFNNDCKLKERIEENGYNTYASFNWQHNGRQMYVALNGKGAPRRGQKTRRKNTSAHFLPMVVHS
Chain of Torsin-1A-interacting protein 2 (Homo sapiens) (Q8NFQ8 whole entry, looked up): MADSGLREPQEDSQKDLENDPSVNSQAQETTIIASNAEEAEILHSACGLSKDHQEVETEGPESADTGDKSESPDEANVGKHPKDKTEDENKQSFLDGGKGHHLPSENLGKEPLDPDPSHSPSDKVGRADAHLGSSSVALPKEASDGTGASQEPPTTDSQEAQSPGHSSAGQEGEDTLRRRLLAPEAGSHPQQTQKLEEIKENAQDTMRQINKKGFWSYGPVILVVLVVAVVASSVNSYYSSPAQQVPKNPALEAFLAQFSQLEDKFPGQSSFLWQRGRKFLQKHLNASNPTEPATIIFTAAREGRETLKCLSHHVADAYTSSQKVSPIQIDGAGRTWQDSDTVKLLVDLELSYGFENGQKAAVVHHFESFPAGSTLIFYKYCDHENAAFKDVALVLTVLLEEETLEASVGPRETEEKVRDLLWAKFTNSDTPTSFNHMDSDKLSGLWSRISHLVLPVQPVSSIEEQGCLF

Consider `CCOC(=O)C1=NO[C@@]2(C=C(Br)C3(OCCCO3)[C@H]3O[C@H]32)C1`, for which the composite z-score in experiment [1] was -0.481; in [5] it was 0.0603; in [7], 0.105; in experiment [8], 1.42; in [9], 0.91; in experiment [10], -0.004. In addition, the composite z-score in experiment [11] was 0.984; in [12], -0.042; in experiment [13], 0.521; in [15], 1.07; in experiment [16], 0.827; in experiment [17], 1.13. Besides, the composite z-score in experiment [18] was found to be 0.842; in experiment [19], 1.66; in experiment [20], 1.59. In addition, the z-score was 0.74 (inactive) in experiment [2]; 0.664 (inactive) in [3]; -0.291 (inactive) in experiment [4]; 0.292 (inactive) in experiment [6]; 0.0671 (inactive) in experiment [14].
Take `C[C@@H](c1ccccc1)N1C(=O)[C@H]2[C@H]3[C@H](O)[C@H](O)CC(=NO[C@@H]4O[C@H](CO)[C@@H](O)[C@H](O)[C@H]4O)[C@H]3CC[C@H]2C1=O`: the composite z-score in [1] is -0.997; in [5], 0.288; in [7], -0.0928; in experiment [8] it was 0.587; in experiment [9] it was 0.675; in experiment [10], -0.0223. In addition, the composite z-score in experiment [11] is 0.249; in experiment [12], -0.155; in experiment [13] it was -0.546; in experiment [15], 0.559; in [16] it was 0.783; in [17] it was 0.425. In addition, the values for the composite z-score in [18], in experiment [19] and in experiment [20] were 1.03, 0.44 and 0.0882, respectively. Besides, the z-score in experiment [2] is -0.264 (inactive); in experiment [3], 1.06 (inactive); in [4], 0.749 (inactive); in experiment [6], 0.466 (inactive); in [14], 0.0641 (inactive).
For `C[C@@H](c1ccccc1)N1C(=O)[C@H]2[C@H]3[C@H](O)[C@H](O)CC(=O)[C@H]3CC[C@H]2C1=O`, the composite z-score in [1] is 0.157; in experiment [5], 0.461; in experiment [7], -0.0483; in experiment [8] it was 0.482; in experiment [9] it was 0.521; in experiment [10], -0.108. Also, the composite z-score is -0.417 in [11]; -0.338 in experiment [12]; -0.489 in experiment [13]; 0.526 in experiment [15]; 0.523 in experiment [16]; 0.202 in [17]. In addition, the composite z-score is 0.548 in [18], 0.491 in experiment [19] and -0.0854 in [20]. Also, the z-score in [2] was -0.394 (inactive); in experiment [3], -0.197 (inactive); in experiment [4] it was 0.134 (inactive); in [6] it was 0.541 (inactive); in experiment [14] it was 0.282 (inactive).
Turning to `C#CCCCON=C1C[C@@H](O)[C@@H](O)[C@@H]2[C@@H]3C(=O)N(C(C)(C)C)C(=O)[C@@H]3CC[C@@H]12`, the composite z-score was -0.227 in [1]; 0.148 in experiment [5]; 0.502 in experiment [7]; -1.11 in experiment [8]; -1.07 in [9]; -0.106 in [10]. Moreover, the composite z-score in experiment [11] was 0.856; in experiment [12], 1.19; in [13], 1.28; in [15], -0.624; in experiment [16], -0.545; in [17] it was -0.306. The composite z-score in experiment [18] is -0.576; in [19] it was -1.1; in [20], 0.477. For the same compound, the z-score was 0.266 (inactive) in [2]; 0.0546 (inactive) in [3]; 0.934 (inactive) in experiment [4]; -0.131 (inactive) in experiment [6]; 0.624 (inactive) in [14].
As for `CCOC(=O)[C@H](CC(C)C)NC(=O)CCC1CC(OC(=O)NCCc2ccc(F)cc2)CC2(CCCC(COC(=O)NCCOc3ccccc3)O2)O1` (stereo not given in full), the composite z-score was 1.56 in experiment [1]; 2.21 in experiment [5]; -0.0965 in experiment [7]; 0.676 in experiment [8]; 1.11 in experiment [9]; -0.0828 in experiment [10]. Further, the composite z-score in experiment [11] is 1.4; in experiment [12], -0.0843; in [13] it was -0.545; in experiment [15] it was 0.989; in experiment [16], 0.508; in experiment [17] it was 0.672. Further, the figures for the composite z-score in experiment [18], in experiment [19] and in [20] were 1.1, 1.52 and -0.0219, respectively. Moreover, the z-score in experiment [2] was 0.407 (inactive); in [3], 0.374 (inactive); in experiment [4], -0.445 (inactive); in [6] it was -0.552 (inactive); in experiment [14] it was 0.119 (inactive).
